Compounds with a hit are over-represented: about 2.8% of the library has one in this group of screens.
PI5P4Ka inh – blocks human PI5P4K alpha kinase activity; PI5P4Kalpha enzyme, ADP-Glo luminescence, 60 min; stronger effect = lower value; P48426; 1.2% of 330,000 active; max response, %; active means max response of -50% or lower; inconclusive means between -30% and -50%; inactive means -30% or higher; further: value at the top dose of about 77 µM; on the % scale 0 is the no-effect control and ±100 the full control effect
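Single end-point luminescence (ADP-Glo) quantified ADP from PI5P4Kalpha turnover; ATP 5 microM final, 1 h at RT, 0.1% CHAPS and 0.28 mM EGTA in HEPES pH 7.4.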
Pol kappa inh – blocks human DNA polymerase kappa activity; Q9UBT6; purified Pol kappa, fluorescent DNA synthesis assay, 10 min; Potency, µM (top dose mostly 107 µM), inactives show top-dose activity, negative = inhibition, hits mostly inhibitors; 0.53% of 400,000 active; AID 588579; further: potency means the concentration at half of the fitted maximal effect; on the % scale 0 is the no-effect control and ±100 the full control effect
Target sequence (Q9UBT6 whole entry, looked up): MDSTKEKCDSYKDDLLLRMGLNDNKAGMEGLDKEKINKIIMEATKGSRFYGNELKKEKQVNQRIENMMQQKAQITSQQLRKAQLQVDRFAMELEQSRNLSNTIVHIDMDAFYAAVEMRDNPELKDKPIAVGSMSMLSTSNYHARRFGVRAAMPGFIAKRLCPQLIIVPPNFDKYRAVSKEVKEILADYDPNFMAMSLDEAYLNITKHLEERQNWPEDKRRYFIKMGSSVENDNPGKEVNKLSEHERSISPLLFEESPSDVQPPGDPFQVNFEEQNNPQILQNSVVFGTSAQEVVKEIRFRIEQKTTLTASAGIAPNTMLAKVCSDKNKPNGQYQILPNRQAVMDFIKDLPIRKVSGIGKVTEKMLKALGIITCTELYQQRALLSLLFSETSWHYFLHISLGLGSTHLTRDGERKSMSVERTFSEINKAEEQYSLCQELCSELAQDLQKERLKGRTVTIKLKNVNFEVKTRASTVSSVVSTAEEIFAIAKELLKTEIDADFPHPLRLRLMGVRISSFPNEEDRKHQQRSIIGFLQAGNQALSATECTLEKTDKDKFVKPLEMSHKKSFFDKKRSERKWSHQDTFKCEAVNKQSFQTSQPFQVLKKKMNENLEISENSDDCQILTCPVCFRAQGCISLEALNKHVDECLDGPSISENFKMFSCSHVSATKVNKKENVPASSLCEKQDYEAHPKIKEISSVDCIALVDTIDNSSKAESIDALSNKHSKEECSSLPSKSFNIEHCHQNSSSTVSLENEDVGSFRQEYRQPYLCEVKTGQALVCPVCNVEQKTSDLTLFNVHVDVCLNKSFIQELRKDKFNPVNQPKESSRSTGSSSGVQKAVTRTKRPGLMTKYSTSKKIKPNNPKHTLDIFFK
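Inhibition of 10 nM Pol kappa is measured by a fluorescent read-out at 0 and 10 min following addition of 50 nM substrate (final), with a 15-min room-temperature compound preincubation.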
WRN helicase inh-1 – WRN helicase (human) inhibition; Q14191; Potency, µM (highest dose often 114 µM), without a hit: top-dose activity change, negative = inhibition, hits mostly inhibitors; WRN helicase unwinding, fluorescent forked duplex, kinetic; 0.46% of 360,000 active; further: potency means the concentration at half of the fitted maximal effect; on the % scale 0 is the no-effect control and ±100 the full control effect; nearly all actives have a fitted effect of over 55% in size
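Fluorescence dequenching readout, ex 525 nm/em 598 nm, kinetic mode: forked duplex DNA (100 nM final) with adjacent fluorophore and quencher unwound by WRN (20 nM final) with 2 mM ATP. Compound preincubation 15 min, room temperature.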
Pol beta inh – DNA polymerase beta (human) inhibition; P06746; Pol beta primer extension/strand displacement, fluorescence kinetic; Potency, µM (highest dose often 114 µM), without a hit: top-dose activity change, negative = inhibition, hits mostly inhibitors; 1.3% of 340,000 active; further: potency means the concentration at half of the fitted maximal effect; on the % scale 0 is the no-effect control and ±100 the full control effect
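Pol beta (10 nM) and compounds were preincubated 15 min at room temperature, then 50 nM substrate (final) started primer extension/strand displacement. Reads were taken at 0 and 10 min; concentration-response data were fitted to a four-parameter Hill equation.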
Pol iota inh – blocks human DNA polymerase iota activity. Q9UNA4. Pol iota fluorescent replication assay, 10 min. Potency, µM (titrated, usually from 115 µM), without a hit: at the top dose activity, negative = inhibition, most hits filed as inhibitors. 1% of 390,000 active; further: potency means the concentration at half of the fitted maximal effect
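Pol iota at 10 nM preincubated 15 min with compounds at room temperature; reaction started with fluorescent substrate, 50 nM final. Fluorescence read kinetically at 0 and 10 min; buffer-only wells as negative control.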
Pol eta inh-1 – blocks human DNA polymerase eta activity; Q9Y253; recombinant Pol eta, fluorescent DNA replication assay; Potency, µM (highest dose often 114 µM), for inactives: at the highest dose activity change, negative = inhibition, most hits filed as inhibitors; 1.2% of 390,000 active; further: potency means the concentration at half of the fitted maximal effect; on the % scale 0 is the no-effect control and ±100 the full control effect
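Pol eta (10 nM) was preincubated with compounds for 15 min at room temperature, after which fluorescent replication substrate (50 nM final) was added to start the reaction. Fluorescence was read kinetically at 0 and 10 min.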
Pol eta inh-2 – confirmation of human DNA polymerase eta inhibitors. shares compounds with Pol eta inh-1. AID 720502. 64% of 2,600 active. Pol eta primer extension, TAMRA/BHQ fluorescence, 10 min. Potency, µM, hits mostly inhibitors; further: potency means the concentration at half of the fitted maximal effect
WRN helicase inh-2 – WRN helicase inhibition, cherry-pick retest; WRN helicase DNA unwinding, fluorescence kinetic; 63% of 610 active; Potency, µM (top dose mostly 57.1 µM), for inactives: top-dose activity, negative = inhibition, hits mostly inhibitors; shares compounds with WRN helicase inh-1; further: potency means the concentration at half of the fitted maximal effect; nearly all actives have a fitted effect of over 65% in size
TO DNA binding – binds DNA, flagged in WRN inhibitor counterscreen; shares compounds with WRN helicase inh-1; thiazole orange DNA binding displacement, fluorescence; Potency, µM (doses to about 57.1 µM), without a hit: top-dose activity change, negative = inhibition, hits mostly inhibitors; 10% of 610 active; AID 720499;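 further: drop in dye fluorescence marks compound binding to DNA; potency means the concentration at half of the fitted maximal effect; on the % scale 0 is the no-effect control and ±100 the full control effect; nearly all actives have a fitted effect of over 60% in size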
BLM helicase inh – BLM helicase inhibition, WRN selectivity check; shares compounds with WRN helicase inh-1; Potency, µM (highest dose often 57.1 µM), without a hit: top-dose activity change, negative = inhibition, actives largely listed as inhibitors; AID 720503; 60% of 610 active; Recombinant BLM helicase DNA unwinding, red fluorescence; further: potency means the concentration at half of the fitted maximal effect; nearly all actives have a fitted effect of over 60% in size
ADP-Glo interf – interferes with ADP-Glo detection without enzyme present; shares compounds with PI5P4Ka inh; ADP-Glo detection counter-screen, luciferase luminescence, no enzyme; Potency, µM (top dose mostly 76.9 µM), for inactives: at the top dose activity change, negative = inhibition, most hits filed as inhibitors; 1,100 tested, under 10 active; AID 743285
* = called active by the depositor; [ ] = another dose, or the depositor's remark. Unless noted, the call rests on the fitted dose curve; in most records, active means well fitted curve in the direction sought with a large enough effect; inconclusive means small, poorly fitted or top-dose-only effect, or another doubt; inactive means no such curve, though single readings can be large; an effect the other way counts as inactive or inconclusive.

How did CN1CCO/C1=C(\C(Cl)=C(Cl)Cl)[N+](=O)[O-] do in these assays?
PI5P4Ka inh: 2; Pol kappa inh: 5%; WRN helicase inh-1: -12%; Pol beta inh: 0%; Pol iota inh: 40%; Pol eta inh-1: 5%

What do the screens show for `COC(=O)c1ccc(NC(=O)c2cc(S(=O)(=O)N3CCc4ccccc43)cn2C)cc1`?
Pol kappa inh: -1%; Pol beta inh: -3%; Pol iota inh: 9%; Pol eta inh-1: -7%

What do the screens show for `CN(C)c1ccc(/C=C/c2ccnc3ccccc23)c(F)c1`?
Pol kappa inh: 3%; Pol iota inh: 17%

How did NC(=O)c1ccsc1NC(=O)c1ccc([N+](=O)[O-])o1 do in these assays?
PI5P4Ka inh: -52*; Pol kappa inh: 79µM*; WRN helicase inh-1: -9%[11.6 µM]; Pol iota inh: 50µM*; Pol eta inh-1: 45µM*; Pol eta inh-2: inconclusive; ADP-Glo interf: -15%

What do the screens show for `O=C(NCc1ccccc1)/C(=C\c1ccc(F)cc1)NC(=O)c1ccco1`?
PI5P4Ka inh: 1; WRN helicase inh-1: -2%; Pol eta inh-1: -19%

Results for COc1ccc(NC(=O)Cc2cccs2)cc1S(=O)(=O)N1CCCCC1 ?
PI5P4Ka inh: 3; Pol kappa inh: -4%; WRN helicase inh-1: -11%; Pol iota inh: 72%; Pol eta inh-1: -20%

What do the screens show for `Nc1nnc(CC(=O)N/N=C/c2ccc(-c3cccc(C(=O)O)c3)o2)s1`?
PI5P4Ka inh: -57*; Pol kappa inh: 25µM*; WRN helicase inh-1: inconclusive; Pol beta inh: -1%; Pol iota inh: 11µM*; Pol eta inh-1: 18µM*; Pol eta inh-2: 60*; WRN helicase inh-2: inconclusive; TO DNA binding: -22%; BLM helicase inh: inconclusive

What do the screens show for `O=c1[nH]c2ccccc2c(O)c1-[n+]1ccccc1`?
PI5P4Ka inh: -12; Pol kappa inh: -6%; WRN helicase inh-1: 5%; Pol beta inh: -5%; Pol iota inh: inconclusive; Pol eta inh-1: -10%

How did CC(NC(=O)c1ccnn1C)C1CCCO1 (stereo not drawn) do in these assays?
PI5P4Ka inh: inconclusive; Pol kappa inh: -1%; WRN helicase inh-1: 3%; Pol beta inh: 0%; Pol iota inh: -22%; Pol eta inh-1: -1%; ADP-Glo interf: 2%

Results for CCOc1ccccc1-n1c(=O)c2ccccc2c2ccccc2c1=O ?
PI5P4Ka inh: 4; Pol kappa inh: -17%; WRN helicase inh-1: inconclusive; Pol beta inh: 1%; Pol iota inh: 5%; Pol eta inh-1: -20%; WRN helicase inh-2: -14%; TO DNA binding: -15%; BLM helicase inh: -11%

Results for Cn1c(=NC(=O)c2ccccc2[N+](=O)[O-])sc2cc(S(C)(=O)=O)ccc21 ?
PI5P4Ka inh: 52; Pol kappa inh: -10%; WRN helicase inh-1: -6%; Pol beta inh: 25%; Pol iota inh: 27%; Pol eta inh-1: inconclusive

How did CCOc1ccc(CN2C(=O)C(=O)c3cccc(C)c32)cc1OC do in these assays?
Pol kappa inh: 1%; Pol beta inh: 9%; Pol iota inh: -12%; Pol eta inh-1: -20%

How did O=C(Nc1cccc(-c2cnc3ccccc3n2)c1)c1cccc(NC(=O)c2ccco2)c1 do in these assays?
Pol kappa inh: -22%; WRN helicase inh-1: inconclusive; Pol beta inh: inconclusive; Pol iota inh: 14%; Pol eta inh-1: 6%; WRN helicase inh-2: -29%; TO DNA binding: 1%; BLM helicase inh: inconclusive

How did COc1cccc2c1C(=O)c1c(O)c3c(c(O)c1C2=O)C[C@](O)(C(=O)CO)C[C@@H]3O[C@H]1C[C@H](N)[C@@H](O)[C@H](C)O1 do in these assays?
Pol kappa inh: -2%[60.1 µM]

Results for COc1ccc(NC(=O)CSC2=Nc3ccccc3C3=NC(CCC(=O)NCCc4ccccc4)C(=O)N23)c(OC)c1 (stereo not drawn) ?
Pol kappa inh: -4%[60.1 µM]; Pol beta inh: 2%; Pol iota inh: 2%; Pol eta inh-1: -2%

How did COc1ccccc1-c1cccc([C@@H]2C[C@H]3[C@H](CON3C)CN2C(C)=O)c1 do in these assays?
PI5P4Ka inh: -3; Pol kappa inh: -4%; WRN helicase inh-1: 4%; Pol iota inh: 3%; Pol eta inh-1: -3%

How did CCOc1cc(/C=C2/SC(=S)N(CC3CCCO3)C2=O)ccc1O (stereo not drawn) do in these assays?
PI5P4Ka inh: -16; Pol kappa inh: -18%; WRN helicase inh-1: 35µM*; Pol beta inh: inconclusive; Pol iota inh: 28µM*; Pol eta inh-1: -19%; WRN helicase inh-2: inconclusive; TO DNA binding: 18%; BLM helicase inh: 22µM*

How did NC(=O)C1Cc2ccccc2CN1S(=O)(=O)c1cccs1 (stereo not drawn) do in these assays?
PI5P4Ka inh: -2; Pol kappa inh: 6%; WRN helicase inh-1: 2%; Pol beta inh: 4%; Pol iota inh: 35%; Pol eta inh-1: -16%

What do the screens show for `COc1ccc(NC(=O)c2cc3c(-c4ccc(OC)c(OC)c4)nn(C)c3s2)cc1OC`?
PI5P4Ka inh: 0; Pol kappa inh: inconclusive; WRN helicase inh-1: 12µM*; Pol beta inh: 28µM*; Pol iota inh: inconclusive; Pol eta inh-1: inconclusive; WRN helicase inh-2: 14µM*; TO DNA binding: -9%; BLM helicase inh: 14µM*

How did COc1ccccc1CNc1nc(NCc2ccccc2F)c2sccc2n1 do in these assays?
PI5P4Ka inh: inconclusive; WRN helicase inh-1: -2%

How did COc1cccc(/C=C2/C(=O)NN(c3ccc(Br)cc3)C2=O)c1O do in these assays?
PI5P4Ka inh: -7; Pol kappa inh: -25%; WRN helicase inh-1: 0.67µM*; Pol beta inh: inconclusive; Pol iota inh: 29%; Pol eta inh-1: 79µM*; WRN helicase inh-2: 17µM*; TO DNA binding: -23%; BLM helicase inh: 6.8µM*
